Bioassay records (PubChem)
A selection: hits, their analogues and other compounds. The true share with any hit is near 2.9%.
ADAM10 inh – ADAM10 inhibition, QFRET primary screen; O14672; AID 720582; hit rate 0.62% among 370,000; inhibition, % at 7 µM; recombinant ADAM10, EDANS/DABCYL FRET peptide cleavage, 3 h;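 active means inhibition above a per-campaign cutoff equal to the mean of compounds falling between control-based bounds plus 3 SD, cut at about 20% in these data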
Target sequence (O14672 214-748 limits assumed): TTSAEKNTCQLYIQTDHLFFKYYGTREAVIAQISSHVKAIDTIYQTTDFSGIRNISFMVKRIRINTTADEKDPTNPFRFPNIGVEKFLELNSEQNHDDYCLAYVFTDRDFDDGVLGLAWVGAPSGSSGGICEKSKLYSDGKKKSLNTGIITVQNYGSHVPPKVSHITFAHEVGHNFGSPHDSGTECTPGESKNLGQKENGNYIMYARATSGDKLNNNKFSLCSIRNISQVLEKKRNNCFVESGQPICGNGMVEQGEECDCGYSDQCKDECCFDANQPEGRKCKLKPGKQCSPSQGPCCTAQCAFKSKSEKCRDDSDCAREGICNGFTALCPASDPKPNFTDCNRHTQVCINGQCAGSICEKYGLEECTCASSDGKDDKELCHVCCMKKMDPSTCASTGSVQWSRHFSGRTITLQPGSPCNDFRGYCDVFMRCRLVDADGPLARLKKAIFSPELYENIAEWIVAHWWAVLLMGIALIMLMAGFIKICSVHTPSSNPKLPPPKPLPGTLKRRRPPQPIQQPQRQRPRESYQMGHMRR
PLCb3 inh – inhibitors of human phospholipase C beta3; Q01970; Purified PLC-beta3, fluorogenic substrate, fluorescence; inhibition, % at 12.2 µM; hit rate 0.18% among 370,000; in the data active means inhibition above about 11%
proKLK7 act – activators of human kallikrein-7 zymogen; activation, % at 7 µM; P49862; purified proKLK7, EDANS-DABCYL substrate fluorescence; 100% is mature enzyme control, 0% vehicle; hit rate 0.9% among 370,000;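 active means activation above the mean of all tested compounds plus 3 SD, computed per campaign excluding outliers beyond control limits, cut at about 13% in these data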
ADAM17 inh – ADAM17 inhibition, QFRET primary screen; P78536; recombinant ADAM17, EDANS/DABCYL FRET peptide cleavage; inhibition, % at 6.95 µM; hit rate 0.83% among 370,000; AID 720648;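 active means inhibition above the mean of compounds lying between control limits plus 3 SD, set per campaign, cut at about 8.5% in these data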
PLCg1 inh – inhibitors of human phospholipase C gamma1 | P19174 | purified PLC-gamma1, fluorogenic substrate, fluorescence | inhibition, % at 12.2 µM | hit rate 0.84% among 370,000; in the data active means inhibition above about 9.5%
proKLK7 act conf – proKLK7 activation, confirmation. purified proKLK7, EDANS-DABCYL substrate fluorescence; scaled: vehicle 0, mature enzyme 100. shares compounds with proKLK7 act. hit rate 68% among 3,200. activation, % at 7 µM;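 active means activation, as change over the incubation, above the mean of all tested compounds plus 3 SD, cut at about 13% in these data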
EDANS interfere – fluorescence interference counter-screen for KLK7 activators; shares compounds with proKLK7 act; EDANS-DABCYL substrate fluorescence interference, no enzyme, 4 h; solvent 0%, active enzyme control 100%; activation, % at 7 µM; hit rate 80% among 3,200; AID 686952;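 active means activation above the all-compound mean plus 3 SD, ignoring values outside control-based bounds, cut at about 4.8% in these data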;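 further: value is the 4 h activation minus the activation read at time zero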
Of the large screens only hits and unclear results are named; the others gave an inactive call (follow-up assays come after a bar, where shown).

Fc1cc(F)c2nc(N3CCCCC3)sc2c1	none
Nc1cccc2c1C(=O)N(C(=O)c1ccc(Cl)c(S(=O)(=O)N3CCCCCC3)c1)C2=O	proKLK7 act 18 | proKLK7 act conf 217 | EDANS interfere 233
COC(=O)[C@]12C[C@H](CC(=O)N3CCC(c4ccccc4)CC3)C(=O)N(Cc3ccc(Cl)cc3Cl)C1=C[C@H](C(C)(C)C)O[C@@H]2C	none
CCOc1ccc(C2C3=C(CCCC3=O)Nc3nc(C(F)(F)F)nn32)cc1OC (stereo not drawn)	proKLK7 act 44 | proKLK7 act conf 52 | EDANS interfere 58
C[n+]1cc2c3c(ccc2c2ccc4cc5c(cc4c21)OCO5)OCO3	none
Cc1c(NC(=O)COc2cccc3c2OC(C)(C)C3)c(=O)n(-c2ccccc2)n1C	none
O=C(NCc1ccccc1)c1onc(CSc2ccc(Cl)cc2)c1C(=O)NCC1CC1	none
CCOC(=O)[C@]12CCCC=C1N(CCCOC)C(=O)[C@@H]2CC(=O)NCc1cccs1	none
C=CCNC(=S)NNC(=O)c1cccn(Cc2ccc(Cl)cc2Cl)c1=O	proKLK7 act 22 | proKLK7 act conf 30 | EDANS interfere 28
COc1ccc(C2=Nc3ccccc3N(C(=O)c3ccc4ncccc4c3)C2C(=O)NC2CCCC2)cc1 (stereo not drawn)	none
C=CCN(C(=O)CNC(=O)c1ccco1)C(C(=O)NC1CCCC1)c1ccc(OC)cc1 (stereo not drawn)	none
COc1ccc(NC(=O)COc2ccc(/C=N/NC(=O)c3cccnc3)cc2OC)cc1	proKLK7 act 20 | proKLK7 act conf inactive | EDANS interfere inactive
CCOc1cc2c(C#N)c(N3CCNCC3)nc(N)c2c(N)n1	proKLK7 act 68.9 | proKLK7 act conf 67.3 | EDANS interfere 64.1
N#Cc1cc2c(=O)n3ccccc3nc2n(-c2ccccc2Cl)c1=O	proKLK7 act 31 | proKLK7 act conf 32 | EDANS interfere 36
CC(C)(C)c1ccc(CN2N=Nc3ccccc3S2(=O)=O)cc1	proKLK7 act 20.6 | proKLK7 act conf inactive | EDANS interfere inactive
Cc1cccn2c(=O)c3cc(C(=O)NCC4CCCO4)c(=N)n(C4CCCC4)c3nc12 (stereo not drawn)	proKLK7 act 81.0 | proKLK7 act conf inactive | EDANS interfere inactive
Cc1cccn2c(=O)c3cc(C(=O)NCCN4CCOCC4)c(=N)n(CCc4ccccc4)c3nc12	proKLK7 act 35 | proKLK7 act conf inactive | EDANS interfere inactive
CC(C)C[C@H]1COc2cc(Br)ccc2S(=O)(=O)N1Cc1cn(Cc2ccc(F)cc2)nn1	none
Cc1cc(C)c2c(N)c(C(=O)Nc3ccccc3F)sc2n1	proKLK7 act 22.6 | proKLK7 act conf inactive | EDANS interfere inactive
COc1ccc(N2CCN(C(CNC(=O)C(=O)NCCC3=CCCCC3)c3ccco3)CC2)cc1 (stereo not drawn)	none
OC1COC(c2ccccc2)OC1C1OC(c2ccccc2)OCC1O (stereo not drawn)	none
COc1cccc(C(NC(C)=O)c2nc(-c3ccncc3)cs2)c1 (stereo not drawn)	none
O=C(CC(SCCO)c1ccc2c(c1)OCO2)c1cccs1 (stereo not drawn)	proKLK7 act 14.0 | proKLK7 act conf 26.2 | EDANS interfere 26.7
Nc1ccc2ccc(O)cc2c1	none
Cc1cc(-n2c(C)cc(C(=O)COc3ccc4ccc(=O)oc4c3)c2C)no1	proKLK7 act 59 | proKLK7 act conf 44 | EDANS interfere 54
C#CCNC(=O)C[C@H]1C[C@@]2(C(=O)OC)C(=C[C@H](C(C)C)O[C@@H]2C2CC2)N(CCC2=CCCCC2)C1=O	none
COc1ccc(S[C@]2(C(=O)N3CCOCC3)CC(=O)N(C(=O)CCc3ccccc3)[C@@H]2c2ccc(OC)cc2)cc1	none
CCc1cc2c(=O)c(-c3nc4ccccc4[nH]3)coc2c(CN2CCCCC2)c1O	none
CCCc1nc2c(C)cc(Br)cn2c1Cc1cccc(F)c1	none
CCCc1cc(=O)oc2cc(C)cc(OCC(=O)O)c12	proKLK7 act 18.8 | proKLK7 act conf 35.6 | EDANS interfere 34.2
COc1cc2cc(C(=O)N3CCN(Cc4ccc5c(c4)OCO5)CC3)c(=O)oc2cc1OC	proKLK7 act 61 | proKLK7 act conf 68 | EDANS interfere 73
